Data from ChEMBL document CHEMBL3988442, “University of Dundee, Small-Polar-MMV Screening Library” (2021).
The campaign covered roughly 69,000 compounds. About 950 (1.4%) showed an effect of 50% or more. This is one part of a sample in which strong results are shown more often than they occur.

These compounds were tested on Mycobacterium tuberculosis (assay: Cornell M. t heat shock assay; further: in the data most compounds retested in dose-response had high values).
Assay type: functional, organism-based
Set-up: dose or concentration left out as unconfirmed
`CC[C@@H]1N(Cc2ccc(C)o2)CCC[C@]12CCC(=O)N2CCOC.O=C(O)C(F)(F)F` was tested, and the “Percent Effect” value was -28.97%. In the case of `CCc1cc(=O)n(CC(=O)NCC2CCCO2)c(-c2cccc(F)c2)n1` (stereo unspecified), the “Percent Effect” value is reported as 19.5%. With `O=C(O)C(F)(F)F.O=C(O)C(F)(F)F.c1ccc(CN2CCn3c(Cn4cncn4)cnc3C2)nc1` the “Percent Effect” value was 0.3776%. In the case of `CCN1CCC2(CC1)CC(NC(=O)c1c[nH]cn1)c1ccccc1O2` (stereo unspecified), the “Percent Effect” value is reported as 11.74%. With `c1ccc(Cc2nc(CNCCn3cccn3)cs2)cc1` the “Percent Effect” value was 96.34%. `C[C@H]1CN(c2ccccn2)C[C@@]12CCN(c1cccnc1)C2=O.O=C(O)C(F)(F)F.O=C(O)C(F)(F)F` was tested, and the “Percent Effect” value was 11.35%. In the case of `CCOCCCNc1ncc(-c2cccc(F)c2)c(-c2nccn2C)n1`, the “Percent Effect” value is reported as 8.299%. `COCCCNC(=O)CN(C)C(=O)c1ccccc1O` was tested, and the “Percent Effect” value was -10.97%. With `CC(C)Cn1cnc2ccc(NC(=O)CCCn3cccn3)cc2c1=O` the “Percent Effect” value was 60.75%. In the case of `COc1cc2cc(C)c(SCCN3CCCCC3)nc2cc1OC.Cl`, the “Percent Effect” value is reported as 8.064%. With `COc1ccccc1C(=O)N1CCOC2(CCCN(C(C)=O)C2)C1` (stereo unspecified) the “Percent Effect” value was 71.6%. In the case of `CNC(=O)N1C[C@H]2C[C@H](C(=O)Nc3cccnc3)[C@@H](C1)O2.O=C(O)C(F)(F)F`, the “Percent Effect” value is reported as -3.973%. In the case of `c1ccc(CN2CCN(c3ccc4nncn4n3)CC2)nc1`, the “Percent Effect” value is reported as 6.511%. With `Cc1c(CN2CCc3nc4sccc4c(=O)n3CC2)cnn1C.Cl` the “Percent Effect” value was -11.07%. `CSc1ccc(C(=O)N2CC(=O)N(CC3CC3)CC(O)C2)cc1` (stereo unspecified) was tested, and the “Percent Effect” value was 13.44%. In the case of `CCC1=N[C@@]2(CC[C@@H]3CN(Cc4cccc(Cl)c4)C[C@@H]32)C(=O)N1C.O=C(O)C(F)(F)F`, the “Percent Effect” value is reported as 32.88%. For `CCc1cc(N(C)Cc2ccno2)n2nc(C)c(C)c2n1`, the “Percent Effect” value was 27.53%. With `CC(=O)N1N=C(c2ccccc2)OC1C(=O)NCCc1cccc(Cl)c1` (stereo unspecified) the “Percent Effect” value was -5.794%. `Cn1cc(C2CC(=O)NC23CCN(Cc2cccc(F)c2)CC3)cn1.O=C(O)C(F)(F)F` (stereo unspecified) was tested, and the “Percent Effect” value was -23.11%. In the case of `NC(=O)N1C[C@H]2CN(Cc3nccs3)C[C@H]2C1.O=C(O)C(F)(F)F`, the “Percent Effect” value is reported as -3.349%. `Cn1ccnc1-c1nc(NC2CCCC2)ncc1-c1cccc(F)c1` was tested, and the “Percent Effect” value was 85.28%. With `CN1Cc2ccccc2CC2(CCN(CCO)CC2)C1=O.O=C(O)C(F)(F)F` the “Percent Effect” value was 19.63%. For `CC(C)c1nc(N2CCC(N3CCCCCC3)CC2)c2cnn(C)c2n1`, the “Percent Effect” value was 94.23%. For `C[C@H](NC(=O)OC(C)(C)C)c1nnc(S(=O)(=O)Cc2cccc(F)c2)o1`, the “Percent Effect” value was -6.703%. In the case of `Cc1nc(N2CCOCC2)nc2c1CCN(Cc1cccnc1)CC2.O=C(O)C(F)(F)F`, the “Percent Effect” value is reported as 5.04%. With `CC(C)CCc1nc(CNCC2CCCN2c2cccnn2)cs1` (stereo unspecified) the “Percent Effect” value was 75.49%. For `Cc1ccc(N2CCC3(CC2)CNC(=O)CO3)nn1.O=C(O)C(F)(F)F`, the “Percent Effect” value was -15.23%. `O=C(C1CCC1)N1CCC(=O)N(C2CC2)Cc2cc(F)ccc21` was tested, and the “Percent Effect” value was 39.59%. `CC(C)CNC(=O)N1CC[C@@H]2CN(Cc3cccnc3)S(=O)(=O)[C@@H]2CC1.O=C(O)C(F)(F)F` was tested, and the “Percent Effect” value was 36.35%. For `CCN1C(=O)CC[C@]12CC[C@@H](NC(=O)NCc1cccnc1)CC2.O=C(O)C(F)(F)F`, the “Percent Effect” value was 4.335%. In the case of `CSc1ccc(C(=O)N2CC(=O)N(Cc3ccccc3)CC(O)C2)cc1` (stereo unspecified), the “Percent Effect” value is reported as 28.35%. For `Cc1oc(-c2ccccc2)nc1CC(=O)NC1=NCCS1`, the “Percent Effect” value was 20.62%. `Cn1cc(N2CC3(COCCN(Cc4ccccn4)C3)OCC2=O)cn1.O=C(O)C(F)(F)F` (stereo unspecified) was tested, and the “Percent Effect” value was -20.33%. For `O=C(NCC1CCOC1)Nc1ccc(OCC(F)(F)F)nc1` (stereo unspecified), the “Percent Effect” value was 3.959%. For `CN(C)Cc1cc(=O)n2c(n1)CN(S(=O)(=O)C1CC1)CCC2.O=C(O)C(F)(F)F`, the “Percent Effect” value was 14.69%. In the case of `O=C(Cc1ccsc1)N1C[C@@H]2OCCN(CC3CCCO3)[C@@H]2C1.O=C(O)C(F)(F)F` (stereo partly specified), the “Percent Effect” value is reported as -30.31%. For `CC(NC(=O)Nc1nccs1)C(=O)NC1CCCC1` (stereo unspecified), the “Percent Effect” value was 1.171%. `CCCc1nnc(N[C@H](C)c2ccc(OC)cc2)o1` was tested, and the “Percent Effect” value was 32.03%. For `Cc1ccoc1C(=O)N1C[C@H](OCc2cccnc2)[C@H]2OCCC[C@H]21.O=C(O)C(F)(F)F`, the “Percent Effect” value was -24.06%. For `CCCOCC(=O)N1CCCN(Cc2csc(CC)n2)CC1`, the “Percent Effect” value was 22.03%. `CN(C)Cc1cncc2c1CCN(Cc1ccoc1)C2.Cl.Cl.Cl` was tested, and the “Percent Effect” value was -10.16%. `CN(CCc1ccncc1)Cc1nccn1Cc1ccccc1` was tested, and the “Percent Effect” value was 9.887%. For `Cc1noc(C)c1CN1C[C@H]2CN(Cc3cccc(F)c3)C[C@H]2C1.O=C(O)C(F)(F)F.O=C(O)C(F)(F)F`, the “Percent Effect” value was 1.076%. In the case of `Cc1cc(C[C@@H]2CCC[C@H]2NCc2cc(F)ccc2F)on1.O=C(O)CC(O)(CC(=O)O)C(=O)O`, the “Percent Effect” value is reported as -16.01%. `CN(C)C(=O)COC[C@]12COC[C@H]1CN(C1CCCC1)C2.O=C(O)C(F)(F)F` was tested, and the “Percent Effect” value was 33.3%. With `Cc1nc(CN2CCCC2c2noc(C3CC3)n2)nc2ccccc12` (stereo unspecified) the “Percent Effect” value was 27.9%. In the case of `COc1ccccc1CN1CCc2c(nc(-c3ccccn3)[nH]c2=O)C1`, the “Percent Effect” value is reported as 93.29%. With `O=C(O)C(F)(F)F.O=C(O)C(F)(F)F.c1cc(CO[C@@H]2CC[C@H]3[C@H]2OCCN3CC2CCOCC2)ccn1` the “Percent Effect” value was -2.91%. With `Cc1noc(NC(=O)CCNC(=O)c2ccc(Br)cc2)n1` the “Percent Effect” value was -35.97%. With `CN(Cc1cccc2cccnc12)C1CCS(=O)(=O)C1.O=C(O)CC(O)(CC(=O)O)C(=O)O` (stereo unspecified) the “Percent Effect” value was -10.77%. For `CCN1Cc2cc(F)ccc2N(CC(O)C(F)(F)F)CCC1=O` (stereo unspecified), the “Percent Effect” value was 51.9%. With `O=c1cc(C2CCNCC2)nc(CCc2ccccn2)[nH]1` the “Percent Effect” value was 6.043%. For `CN(CC(=O)N(C)C1CCCCC1)Cc1nc2ccccc2c(=O)[nH]1`, the “Percent Effect” value was 97.32%. `CCOC(=O)NCc1nn(CCN2CCCC2)c(=O)c2ccccc12` was tested, and the “Percent Effect” value was 74.86%. For `CCNc1ncc2c(n1)CN(c1cccc(OC)c1)C2=O`, the “Percent Effect” value was 4.456%. With `O=C(NCC1CCOCC1)[C@H]1C[C@@H]2CCN(Cc3ccccc3)C[C@H]2O1.O=C(O)C(F)(F)F` the “Percent Effect” value was -21.55%. With `CC(C)C(=O)N1CCN(C(=O)c2cscn2)[C@H]2CS(=O)(=O)C[C@H]21` the “Percent Effect” value was 73.31%. With `Cc1cc(N(C)Cc2noc(C)n2)n2nc(C)c(C)c2n1` the “Percent Effect” value was 0.3178%. For `CCn1nc(C)c2nc(C)nc(NC3CCCC3)c21`, the “Percent Effect” value was 69.93%. With `C[C@]1(O)CN(Cc2ncccc2F)CC[C@@H]1Oc1cccc(F)c1` the “Percent Effect” value was 32.25%. In the case of `Cc1n[nH]c(C(=O)NCc2ccnc(OCC(F)(F)F)c2)c1Br`, the “Percent Effect” value is reported as 65.15%.
